Laboratory results: PubChem BioAssay AID1159580 (chemical genetic matrix, 2015)
In all, about 5,500 compounds went through this assay and about 2,000 (36%) were called active. Inconclusive results (about 18%) are left out. No stated cut-off is given here; in the data, active means normalized growth mostly below about 0.91 (no sharp cut-off); inconclusive means no clear call, values can overlap the other calls; inactive means mostly above about 0.92. Some of the results follow.

Experiment: chemical genetic growth profiling, strain panel (AID 1159580);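 further: tested at 20 µM; growth read once vehicle control cultures reached saturation at 30 °C; 1 = growth at the plate median or of vehicle wells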
Details: S. cerevisiae deletion strains, growth OD
[1] = locus YAL013W, strain DEP1, stronger effect = lower value
[2] = locus YBR229C, strain ROT2, stronger effect = lower value
[3] = locus YCL061C, strain MRC1, stronger effect = lower value
[4] = locus YDL101C, strain DUN1, stronger effect = lower value
[5] = locus YDL134C, strain PPH21, stronger effect = lower value
[6] = locus YDR150W, strain NUM1, stronger effect = lower value
[7] = locus YEL061C, strain CIN8, stronger effect = lower value
[8] = locus YGR078C, strain PAC10, stronger effect = lower value
[9] = locus YHR030C, strain SLT2, stronger effect = lower value
[10] = locus YHR087W, strain rtc3, stronger effect = lower value
[11] = locus YJR043C, strain POL32, stronger effect = lower value
[12] = locus YJR075W, strain HOC1, stronger effect = lower value
[13] = locus YKL190W, strain CNB1, stronger effect = lower value
[14] = locus YLR039C, strain RIC1, stronger effect = lower value
[15] = locus YLR058C, strain SHM2 (second series), stronger effect = lower value
[16] = locus YLR085C, strain ARP6, stronger effect = lower value
[17] = locus YLR262C, strain YPT6, stronger effect = lower value
[18] = locus YML094W, strain GIM5, stronger effect = lower value
[19] = locus YMR219W, strain ESC1, stronger effect = lower value
[20] = locus YMR263W, strain SAP30, stronger effect = lower value
[21] = locus YNL128W, strain TEP1, stronger effect = lower value
[22] = locus YNL153C, strain GIM3, stronger effect = lower value
[23] = locus YNL298W, strain CLA4 (second series), stronger effect = lower value
[24] = locus YNL322C, strain KRE1, stronger effect = lower value
[25] = locus YNR030W, strain Alg12, stronger effect = lower value
[26] = locus YPL055C, strain LGE1, stronger effect = lower value
[27] = locus YPL241C, strain CIN2, stronger effect = lower value
[28] = locus YPR135W, strain CTF4, stronger effect = lower value

Measured: normalized growth

COc1ccccc1C1CCN(c2ncnc3scc(-c4ccccc4)c23)CC1
inactive: [1] 1 | [2] 1.01 | [3] 1 | [4] 1.04 | [5] 0.994 | [6] 1.05 | [7] 1 | [8] 1.01 | locus YGR229C, strain SMI1, stronger effect = lower value 1.01 | [9] 1.03 | [10] 0.976 | [11] 1.01 | [12] 1.01 | [13] 1 | [14] 1.02 | [15] 0.984 | [16] 1.03 | [17] 1.01 | [18] 0.992 | [19] 0.996 | [20] 1.02 | [21] 1.02 | [22] 1.01 | [23] 0.994 | [24] 0.992 | [25] 1 | [26] 0.987 | [27] 1.04 | [28] 1.02

Cc1onc(-c2c(Cl)cccc2Cl)c1C(=O)N1CCN(c2ncnc3scc(-c4ccccc4)c23)CC1
inactive: [1] 0.97 | [2] 1 | [3] 0.994 | [4] 0.979 | [5] 1 | [6] 0.94 | [7] 1.02 | [8] 1 | [9] 0.942 | [10] 1.01 | [11] 0.977 | [12] 0.997 | [13] 1.01 | [14] 0.937 | [15] 1.01 | [16] 1.01 | [17] 0.962 | [18] 1.01 | [19] 1.01 | [20] 0.967 | [21] 1.01 | [22] 0.999 | [23] 1.02 | [24] 1.01 | [25] 1.01 | [26] 1.02 | [27] 1.01 | [28] 0.923
